# Active and inactive are the calls of the source. Unless noted, how the calls were made is not given here.
# Tested on: not listed separately
# Test: P. berghei load reduction in hepatocytes – cell-based, HepG2, luciferase luminescence, HepG2 viability, primary screen (AID 624349; in the data active means parasite load remaining mostly below about 12%, no sharp cut-off; inactive means mostly above about 10%;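 further: 100% = mean of DMSO negative control wells on the same plate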)
# Details: P. berghei liver stage in HepG2, luciferase luminescence, concentration not given here; parasite load remaining: stronger effect = lower value; viability: measured here: HepG2 viability without parasites
Structure (SMILES),viability [%],parasite load remaining
CC(=O)OC1C([N+]2(C)CCCCC2)C[C@H]2C3CC[C@H]4C[C@H](OC(C)=O)C([N+]5(C)CCCCC5)CC4(C)[C@H]3CCC12C (some centres undefined),68.8,86.3% (inactive)
COc1cc(CNC(=O)CCCC/C=C\C(C)C)ccc1O,75.2,83.7% (inactive)
O=C1N[C@H](C(=O)O)CS1,70.6,95.8% (inactive)

# Tested on: not listed separately
# Test: signal quenchers or enhancers, Cy5 substrate/SSB – biochemical, NIH Clinical Collection, E. coli SSB, artefact control for HCV NS3 helicase inhibitor project (AID 743268)
# Details: Cy5-oligo bound E. coli SSB, fluorescence interference
row,Structure (SMILES),fluorescence ratio
1,CC(=O)OC1C([N+]2(C)CCCCC2)C[C@H]2C3CC[C@H]4C[C@H](OC(C)=O)C([N+]5(C)CCCCC5)CC4(C)[C@H]3CCC12C (some centres undefined),0.94 (inactive)
2,COc1cc(CNC(=O)CCCC/C=C\C(C)C)ccc1O,0.95 (inactive)
3,O=C1N[C@H](C(=O)O)CS1,1.02 (inactive)

# Tested on: Hepatitis C virus NS3 helicase
# Test: blockers of NS3h binding to DNA – biochemical, fluorescence polarization, NIH Clinical Collection, primary screen (AID 743270)
# Details: NS3 helicase binding to Cy5-dT15 DNA, stronger effect = higher value, concentration not given here
row,Structure (SMILES),inhibition
1,CC(=O)OC1C([N+]2(C)CCCCC2)C[C@H]2C3CC[C@H]4C[C@H](OC(C)=O)C([N+]5(C)CCCCC5)CC4(C)[C@H]3CCC12C (some centres undefined),-0.4% (inactive)
2,COc1cc(CNC(=O)CCCC/C=C\C(C)C)ccc1O,-6.73% (inactive)
3,O=C1N[C@H](C(=O)O)CS1,-3.56% (inactive)

# Target: Single-stranded DNA-binding protein (Escherichia coli (strain K12)) (UniProt P0AGE0)
# Test: SSB-ssDNA binding inhibitors – biochemical, fluorescence polarization, NIH Clinical Collection, counter-screen for HCV NS3 helicase inhibitor project (AID 743271; in the data active means inhibition above about 28%)
# Details: E. coli SSB-DNA binding, stronger effect = higher value, concentration not given here
row,Structure (SMILES),inhibition
1,CC(=O)OC1C([N+]2(C)CCCCC2)C[C@H]2C3CC[C@H]4C[C@H](OC(C)=O)C([N+]5(C)CCCCC5)CC4(C)[C@H]3CCC12C (some centres undefined),11.4% (inactive)
2,COc1cc(CNC(=O)CCCC/C=C\C(C)C)ccc1O,1.44% (inactive)
3,O=C1N[C@H](C(=O)O)CS1,-3.18% (inactive)

# Tested on: not listed separately
# Test: compounds distorting NS3 helicase fluorescence signal – biochemical, NIH Clinical Collection, artefact control for HCV NS3 helicase inhibitor project (AID 743272);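 further: HCV NS3 helicase with a Cy5 labelled single stranded DNA probe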
# Details: fluorescence interference counterscreen, HCV NS3 helicase assay; stronger effect = lower value
row,Structure (SMILES),fluorescence ratio
1,CC(=O)OC1C([N+]2(C)CCCCC2)C[C@H]2C3CC[C@H]4C[C@H](OC(C)=O)C([N+]5(C)CCCCC5)CC4(C)[C@H]3CCC12C (some centres undefined),0.71 (active)
2,COc1cc(CNC(=O)CCCC/C=C\C(C)C)ccc1O,0.9 (inactive)
3,O=C1N[C@H](C(=O)O)CS1,0.96 (inactive)

# Tested on: Neuropilin-2 / VEGF-C interaction (human)
# Test: small molecules blocking Neuropilin-2/VEGF-C interaction – biochemical, microplate binding format, z-score (AID 743281)
# Details: microplate NRP2/VEGF-C binding assay; stronger effect = lower value
Structure (SMILES),outcome,z-score
CC12CCC(=O)C=C1CC[C@@H]1[C@@H]2[C@@H](O)CC2(C)[C@@H](C(=O)CO)CC[C@@H]12 (some centres undefined),inactive,–
CC(=O)O[C@]1(C(C)=O)CC[C@H]2[C@@H]3C=C(C)C4=CC(=O)CCC4(C)[C@H]3CCC21C (some centres undefined),inactive,–
CO[C@H]1C=CO[C@@]2(C)Oc3c(C)c(O)c4c(O)c(c(/C=N/N5CCN(C6CCCC6)CC5)c(O)c4c3C2=O)NC(=O)/C(C)=C\C=C[C@H](C)[C@H](O)[C@@H](C)[C@@H](O)[C@@H](C)[C@H](OC(C)=O)[C@@H]1C,inactive,–
C[C@@H]1C[C@H]2[C@@H]3C[C@H](F)C4=CC(=O)C(Cl)=CC4(C)[C@@]3(F)[C@@H](O)CC2(C)[C@@]1(O)C(=O)CO (some centres undefined),inactive,–
C/C=C1/[C@H]2C=C(C)C[C@]1(N)c1ccc(=O)[nH]c1C2,inactive,–
CC#C[C@]1(O)CC[C@H]2[C@@H]3CCC4=CC(=O)CCC4=C3[C@@H](c3ccc(N(C)C)cc3)CC21C (some centres undefined),inactive,–
C#C[C@]1(O)CC[C@H]2[C@@H]3[C@H](C)CC4=C(CCC(=O)C4)[C@H]3CCC21C (some centres undefined),inactive,–
CC(=O)O[C@H]1C[C@@H]2CC[C@@H]3[C@H](CCC4(C)[C@H]3C[C@H]([N+]3(C)CCCCC3)[C@@H]4OC(C)=O)C2(C)C[C@@H]1N1CCCCC1 (some centres undefined),inactive,–
C#C[C@]1(O)CC[C@H]2[C@@H]3CCc4cc(O)ccc4[C@H]3CCC21C (some centres undefined),inactive,–
CC12CC[C@@H]3c4ccc(OS(=O)(=O)O)cc4CC[C@H]3[C@@H]1CCC2=O (some centres undefined),inactive,–
CCC(=O)O[C@]1(C(=O)SCF)[C@H](C)C[C@H]2[C@@H]3C[C@H](F)C4=CC(=O)C=CC4(C)[C@@]3(F)[C@@H](O)CC21C (some centres undefined),inactive,–
C=CC[C@@H]1/C=C(\C)C[C@H](C)C[C@H](OC)[C@H]2OC(O)(C(=O)C(=O)N3CCCC[C@H]3C(=O)O[C@H](/C(C)=C/[C@@H]3CC[C@@H](O)[C@H](OC)C3)[C@H](C)[C@@H](O)CC1=O)[C@H](C)C[C@@H]2OC,inactive,–
C=CC1=C(C(=O)O)N2C(=O)[C@@H](NC(=O)/C(=N/OCC(=O)O)c3csc(N)n3)[C@H]2SC1,inactive,–
CC(=O)OC1C([N+]2(C)CCCCC2)C[C@H]2C3CC[C@H]4C[C@H](OC(C)=O)C([N+]5(C)CCCCC5)CC4(C)[C@H]3CCC12C (some centres undefined),inactive,–
COc1cc(CNC(=O)CCCC/C=C\C(C)C)ccc1O,–,1.86 (inactive)
CO[C@H]1C=CO[C@@]2(C)Oc3c(C)c(O)c4c(O)c(c5c(nc6cc(C)ccn65)c4c3C2=O)NC(=O)/C(C)=C\C=C[C@H](C)[C@H](O)[C@@H](C)[C@@H](O)[C@@H](C)[C@H](OC(C)=O)[C@@H]1C,inactive,–

# Source: PubChem BioAssay
